# The supplement of paper PMC4206461
# System: Pseudomonas aeruginosa PA14 wild type
# Experiment: respiration area under curve with compound as sole nitrogen source, 24 h (OmniLog AUC (arbitrary units)); higher = more respiration / better utilisation as nitrogen source
# Protocol: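 Biolog Phenotype MicroArray plates PM6-PM8: each di/tripeptide is the sole nitrogen source (IF-0 medium with succinate/ferric citrate and dye mix A). Tetrazolium reduction was read in the OmniLog every 15 min for 24 h at 37°C and summarised as area under the respiration curve (arbitrary units). The paper counts values below 2000 as no respiration and above 8000 as solid respiration. Replicate datasets are averaged.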
row,Structure (SMILES),respiration area under curve
1,CC(C)C[C@@H](NC(=O)CNC(=O)CN)C(=O)O (plate: PM8),5880 (active)
2,CC(C)C[C@H](NC(=O)CNC(=O)CN)C(=O)O (plate: PM8),10400 (active)
